Entries with a potency or affinity are not part of this list. Activity calls are given as the source filed them.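 How the source made its calls: active means a dose-response fit showing signal loss, with half-maximal concentration no higher than twice the top tested dose; inconclusive means flat fit between 30% and 70% signal loss, or poor fit; inactive means the rest.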

This test is described as follows: viability loss in HepG2 hepatoma cells – cell-based, cherry-picks, set 2, cytotoxicity control, dose response (AID 687002). Conditions: ATP luminescence (CellTiter-Glo), 48 h; series mostly up to 26 µM. On the technique in general: In ATP-based viability assays light output follows the ATP content of the culture.
As to `Cc1ccc(N(CC(N)=O)S(=O)(=O)c2ccc(F)cc2)cc1`, the outcome was inactive.

On to `C/C=C/c1ccc2c(c1)O[C@H](CN(C)S(=O)(=O)c1ccccc1)[C@H](C)CN([C@@H](C)CO)S2(=O)=O`, for which the compound was called inactive.

For `C[C@H]1CCCCO[C@H](CN(C)C(=O)c2ccncc2)[C@@H](C)CN([C@@H](C)CO)C(=O)c2cc(NC(=O)Cc3ccccc3)ccc2O1`, the call was inactive.

On to `CO[C@H](CN(C)Cc1ccc2c(c1)OCO2)[C@@H](C)CN(C(=O)c1ccccc1)[C@@H](C)CO`, for which the compound was classed as inactive.

For the compound `C[C@H](CO)N1C[C@H](C)[C@H](CN(C)Cc2cccnc2)Oc2ncc(C#CC3(O)CCCC3)cc2C1=O`, the result was inactive.

`O=C(C[C@H]1C=C[C@H](NC(=O)C2CCC2)[C@@H](CO)O1)NC1CCC1`: the call was inactive.

Take `Cc1noc(C)c1S(=O)(=O)Nc1ccc2c(c1)CC(=O)N([C@@H](C)CO)C[C@@H](C)[C@@H](CN(C)S(=O)(=O)c1cccs1)O2`: the outcome was inactive.

For the compound `COc1ccccc1C(=O)Nc1ccc2c(c1)C(=O)N(C)C[C@@H](OC)[C@H](C)CN(C)[C@@H](C)CO2`, the compound was called inactive.

In the case of `COc1ccccc1C(=O)N1C[C@H]2[C@@H](c3ccccc31)[C@@H](CO)N2C(=O)Cc1ccccc1`, the call was inactive.

As for `CC(=O)NC[C@H]1[C@@H](c2ccc(C3=CCCC3)cc2)[C@@H](CO)N1C(=O)NC(C)C`, the result was inactive.

On to `COCC(=O)Nc1ccc2c(c1)OC[C@@H](C)N(C(=O)Cc1cccnc1)C[C@H](C)[C@@H](OC)CN(C)C2=O`, for which the call was inactive.

Turning to `C[C@@H]1CN([C@H](C)CO)C(=O)c2c(c3ccccc3n2C)-c2ccccc2CO[C@H]1CN(C)S(=O)(=O)c1cccs1`, the result was inactive.

Turning to `CNC(=O)C[C@@H]1CC[C@H]2[C@@H](COC[C@H](O)CN2C(=O)Nc2ccc3c(c2)OCO3)O1`, the compound was called inactive.

For the compound `COC(=O)N(C)C[C@H]1OCc2cn(nn2)CCCC(=O)N([C@@H](C)CO)C[C@@H]1C`, the result was inactive.

Consider `CC(=O)NNC(=O)CSc1nnc(-c2ccccc2)c(-c2ccccc2)n1`, for which the result was inactive.

For the compound `CNC[C@@H]1OCCCC[C@H](C)Oc2ccc(NC(=O)Nc3ccc(F)cc3)cc2C(=O)N([C@@H](C)CO)C[C@H]1C`, the result was inactive.

Consider `CNC[C@H]1Oc2ccc(NC(=O)Cc3cn(C)c4ccccc34)cc2CC(=O)N([C@@H](C)CO)C[C@H]1C`, for which the result was inactive.

For the compound `CCNC(=O)COc1cccc(C(=O)NCc2ccccc2)c1`, the compound was called inactive.

For `O=C1CCC(C(=O)Nc2ccccc2)N1` (stereo not given), the outcome was inactive.

Regarding `COc1ccc(C#Cc2ccc3c(c2)O[C@H](CN(C)C(=O)Nc2cccc(OC)c2)[C@H](C)CN([C@@H](C)CO)S3(=O)=O)cc1`, the compound was called inactive.

With `C[C@@H]1CN([C@@H](C)CO)C(=O)c2cc(NC(=O)C3CCCCC3)ccc2O[C@@H](C)CCCCO[C@@H]1CN(C)C(=O)NC1CCCCC1`, the result was inactive.

As to `C[C@@H]1CN([C@@H](C)CO)C(=O)CCCn2nncc2CO[C@H]1CN(C)Cc1cccc(C(F)(F)F)c1`, the outcome was inactive.

In the case of `CCCC#Cc1ccc2c(c1)O[C@@H](CN(C)C)[C@@H](C)CN([C@@H](C)CO)S2(=O)=O`, the result was inactive.

Take `CCC(=O)N1[C@@H]2c3cccc(=O)n3C[C@H]1[C@H](CO)[C@H]2C(=O)NCc1ccccc1`: the compound was called inactive.

On to `C[C@@H]1CCCCO[C@@H](CN(C)S(=O)(=O)c2ccc(F)cc2)[C@@H](C)CN([C@@H](C)CO)C(=O)c2cc(NS(=O)(=O)c3ccc(F)cc3)ccc2O1`, for which the call was inactive.

As to `C[C@@H]1CN([C@H](C)CO)C(=O)c2cc(-c3ccc(C#N)cc3)cnc2O[C@@H]1CN(C)C(=O)Nc1ccc(F)cc1`, the outcome was inactive.

With `COc1cccc(S(=O)(=O)N(C)C[C@H]2OCc3cnnn3CCCC(=O)N([C@H](C)CO)C[C@H]2C)c1`, the result was inactive.

For `COc1ccccc1-c1ccc2c(c1)O[C@@H](CN(C)C(=O)c1cccnc1)[C@H](C)CN([C@@H](C)CO)S2(=O)=O`, the call was inactive.

As for `CN1C(=O)c2cc(NS(=O)(=O)c3cccc(F)c3)ccc2OC[C@H]2O[C@H](CC(=O)O)CC[C@H]21`, the compound was called inactive.

Take `COCCNC(=O)C[C@@H]1CC[C@@H]2[C@H](COC[C@@H](O)CN2S(=O)(=O)c2ccccc2C)O1`: the call was inactive.

On to `COc1cccc(S(=O)(=O)N2C[C@@H](O)COC[C@@H]3O[C@H](CC(=O)N4CCN(C)CC4)CC[C@H]32)c1`, for which the compound was called inactive.

For the compound `Cc1cc(C)c(NC(=O)C(C)N2CCCCCC2)c(C)c1` (stereo not given), the compound was called inactive.

Consider `O=C(C[C@H]1C[C@H]2c3cc(NC(=O)C4CCC4)ccc3O[C@H]2[C@@H](CO)O1)NCc1cccc(F)c1`, for which the result was inactive.

With `CC(C)NC(=O)N(C)C[C@H]1OCCCC[C@@H](C)Oc2ccc(NC(=O)c3ccccc3)cc2C(=O)N([C@@H](C)CO)C[C@@H]1C`, the compound was classed as inactive.

For `COc1ccc(CN(C)C[C@@H]2Oc3ccc(NC(=O)C4CC4)cc3C(=O)N([C@H](C)CO)C[C@H]2C)cc1`, the compound was called inactive.

Consider `C[C@H]1CN([C@@H](C)CO)S(=O)(=O)c2ccc(Br)cc2O[C@@H]1CN(C)S(=O)(=O)c1ccccc1F`, for which the compound was called inactive.

Regarding `C[C@H]1CN([C@@H](C)CO)C(=O)Cc2cc(NC(=O)CCCCCC(=O)Nc3ccccc3N)ccc2O[C@H]1CN(C)C(=O)Nc1ccccc1`, the compound was classed as inactive.

Turning to `C[C@H]1CN([C@@H](C)CO)C(=O)CCCn2nncc2CO[C@@H]1CN(C)Cc1cccc(C(F)(F)F)c1`, the result was inactive.

Take `C[C@H](CO)N1C[C@H](C)[C@H](CN(C)Cc2ccncc2)Oc2ccc(NC(=O)CCC(F)(F)F)cc2C1=O`: the compound was called inactive.

As for `CC(=O)N1[C@H](CO)[C@H](c2ccc(-c3ccccc3)cc2)[C@H]1CNC(=O)C1CC1`, the result was inactive.

For the origin of these results see PubChem BioAssay.
